Inconclusive results are not listed. Activity calls are given as the source filed them. The call rests on the fitted dose curve; in most records, active means well fitted cell-killing curve with a large enough effect; inconclusive means small, poorly fitted or top-dose-only effect; inactive means no such curve, though single readings can be large or run the other way. Starred links: 1 amine or outer side, 2 acyl side, 3 side chain; linkers in the order of their positions; H or OH if unused. Positions of bridges follow the written chain, without caps; N, C: chain ends. Non-standard residues stand in square brackets, D forms with d. Residues, ends and D or L forms follow the SMILES beside them. Chains are numbered I, II in the order given. *: point of attachment. Actinocin(9to1) = Cc1c2oc3c(C)ccc(C(=O)[*:1])c3nc-2c(C(=O)[*:2])c(N)c1=O; NMeV = CN[CH](C(=O)O)C(C)C; Nva = CCC[C@H](N)C(=O)O; Cbz = O=C(OCc1ccccc1)*; Sar = CNCC(=O)O
Test: qHTS of pediatric cancer cell lines to identify multiple opportunities for drug repurposing: Primary screen for OHS-50 cells (AID 1347103); further: nearly all actives have a fitted effect of over 40% in size
Settings: OHS-50 osteosarcoma viability, CellTiter-Glo luminescence, 48 h; series mostly up to 57.3 µM
Description: Drug repurposing or repositioning has been offered as a strategy for drug development in oncology programs. This approach has special potential for childhood cancers and other rare or orphan diseases, where the expected return on new drug development has been a disincentive to pharmaceuticals.
In this project we exploit the poly-pharmacology of drugs to discover new indications via phenotypic screening of a panel of 19 well-characterized cell lines derived from solid tumors seen in children and adolescents. The goal is to identify approved drugs with previously unrecognized anticancer properties that has the potential to reveal new mechanisms and biological processes involved in carcinogenesis or drug resistance. We employed a titration-based paradigm (quantitative high-throughput screening or qHTS), where all compounds were tested at multiple concentrations for their effect on cell viability. Concentration-response curves (CRCs) were derived directly from the primary screen, and both potency and efficacy values were used to identify compounds with robust bioactivity profiles. We screened the NIH Chemical Genomics Center (NCGC) Pharmaceutical Collection (NPC) and Mechanism Interrogation Plate (MIPE) small molecule collections of approved and investigational compounds against these cell lines; and measured metabolically active cells after 48 hours of compound treatment as a proxy for cell viability.
Assay Submitter: Nathalia J. Martinez, National Center for Advancing Translational Sciences, National Institutes of Health, Rockville, MD, USA; email: natalia.martinez@nih.gov
[1] Shen, M et al. Quantitative high-throughput phenotypic screening of pediatric cancer cell lines identifies multiple opportunities for drug repurposing. Oncotarget 2017 Dec 19;9(4):4758-4772. PMID 29435139.
The cells were obtained from University of North Carolina (UNC), Pediatric Preclinical Testing Program (PPT), and Coriell Institute (CI).
qHTS cell viability assay:
Cells were assayed in growth media at a density of 500-1,000 cells/well. Five microliters of cells were dispensed into 1,536-well, white, solid-bottom, TC-treated plates (Greiner Bio One) using a multidrop dispenser and incubated at 37 degrees C, 5% CO2, under a humidified atmosphere for 5 hours. Twenty-three nanoliters of compounds and controls (neutral control DMSO or positive control bortezomib at final concentration of 2.3 µM) were subsequently transferred by Kalypsys pintool. For primary screens, the MIPE collection was tested at 11-point dilutions (final concentrations range from 0.78 nM to 46 µM) and the NPC collection at 8-point dilutions (final concentrations range from 0.59 nM to 46 µM). Compounds tested in follow-up screens were assayed at 11-point dilutions. Cells were incubated for 48 hours, followed by addition of 3 µL of CellTiter-Glo (Promega). After a 15 min incubation at room temperature, samples were analyzed for luminescence intensity using a ViewLux High-throughput CCD imager equipped with clear filters.
Potency means the concentration at half of the fitted maximal effect.

Structure (SMILES) | Potency
Cc1c2oc3c(C)ccc(C(=O)NC4C(=O)NC(C(C)C)C(=O)N5CCCC5C(=O)N(C)CC(=O)N(C)C(C(C)C)C(=O)OC4C)c3nc-2c(C(=O)NC2C(=O)NC(C(C)C)C(=O)N3CCCC3C(=O)N(C)CC(=O)N(C)C(C(C)C)C(=O)OC2C)c(N)c1=O (stereo not given) (I: TVP[Sar][NMeV] / II: TVP[Sar][NMeV]; ester I:1-I:C, II:1-II:C; linker I:N-II:N via Actinocin(9to1); configuration not given here) | 1 nM (active)
COc1ccc(S(=O)(=O)Nc2cc(-c3c(O)ccc4ccccc34)c(O)c3ccccc23)cc1 | 10900 nM (active)
Cc1cncc2cccc(S(=O)(=O)N3CCCN(C(=O)CN)C[C@@H]3C)c12 | inactive
Oc1ccc(-c2ccc(-c3cc(Nc4cccc(CNC5CC5)c4)n[nH]3)cc2)c(O)c1 | 1090 nM (active)
CCN(CC)Cc1ccc2cc(COC(=O)Nc3ccc(C(=O)NO)cc3)ccc2c1 | 863 nM (active)
CC(Oc1ccc(O)cc1)(P(=O)(O)O)P(=O)(O)O | inactive
CC(C)c1cnn2c(NCc3ccccc3)cc(NCCCCCCN)nc12 | 21700 nM (active)
COc1cc2c(cc1O)CCC1C2CC[C@@]2(C)C1CC[C@@H]2O (stereo not given in full) | 7690 nM (active)
CN(C)c1ccc2cc(C(=O)N[C@@H](CCCN=C(N)CCl)C(=O)NCc3ccccc3)ccc2c1 | 4850 nM (active)
C[C@H](CCC(=O)O)[C@H]1CCC2C3C[C@H](O)[C@@H]4C[C@H](O)CC[C@]4(C)C3CC[C@@]21C (stereo not given in full) | inactive
N#CC(=C(O)c1ccc(Cl)cc1Cl)c1nc2cc(Cl)ccc2c(=O)[nH]1 | inactive
N=c1ccn2c(n1)O[C@H]1[C@@H](O)[C@@H](CO)O[C@H]12 | 2730 nM (active)
CN1CCCN(C(=O)c2cccc(-c3ccc(C=C4C(=O)Nc5ccc(Cl)cc54)o3)c2)CC1 | 13700 nM (active)
CNC(=O)Nc1ccc(-c2nc(N3CC4CCC(C3)O4)c3cnn(C4CCC5(CC4)OCCO5)c3n2)cc1 | 21.7 nM (active)
Cn1cc(-c2cnn3c(N)c(Br)c([C@H]4CCCNC4)nc23)cn1 | 385 nM (active)
Cc1cc(Nc2ncc3c(n2)N(C)C(=O)N(c2cc(NC(=O)c4cccc(C(F)(F)F)c4)ccc2C)C3)n(C)n1 | 217 nM (active)
CC[C@H](CC[C@@H](C)[C@H]1CC[C@H]2[C@@H]3CC=C4C[C@@H](O)CC[C@]4(C)[C@@H]3CC[C@]12C)C(C)C | inactive
COC(=O)[C@@H]1CC2=CC(=O)CC[C@]2(C)[C@@]23O[C@@H]2C[C@@]2(C)[C@H](CC[C@@]24CCC(=O)O4)[C@@H]13 | inactive
C[C@H](NC(=O)C(C#N)=Cc1cccc(Br)n1)c1ccccc1 | 19300 nM (active)
Cn1cc(C2=C(c3c4n(c5ccccc35)CCC(CN)C4)C(=O)NC2=O)c2ccccc21 (stereo not given) | 24300 nM (active)

Structure (SMILES) | Potency
COc1cc(CCc2cc(NC(=O)c3ccc(N4C[C@@H](C)N[C@@H](C)C4)cc3)n[nH]2)cc(OC)c1 | 5440 nM (active)
N#Cc1c(NC(=O)c2cccc3ccccc23)sc2c1CCCC2 | 485 nM (active)
CCCc1nc(C(C)(C)O)c(C(=O)O)n1Cc1ccc(-c2ccccc2-c2nn[nH]n2)cc1 | inactive
CC(=O)N[C@@H]1[C@H](O[C@@H]2c3ccc(c(Cl)c3)Oc3cc4cc(c3O[C@H]3O[C@H](CO)[C@@H](O)[C@H](O)[C@H]3NC(=O)CCCCCCCC(C)C)Oc3ccc(cc3Cl)C[C@H]3NC(=O)[C@H](N)c5ccc(O)c(c5)Oc5cc(O)cc(c5)[C@H](NC3=O)C(=O)N[C@H]4C(=O)N[C@H]3C(=O)N[C@@H]2C(=O)N[C@@H](C(=O)O)c2cc(O)cc(O[C@H]4O[C@H](CO)[C@@H](O)[C@H](O)[C@H]4O)c2-c2cc3ccc2O)O[C@H](CO)[C@@H](O)[C@@H]1O | inactive
CN[C@H]1[C@@H](O)[C@@H]2O[C@@H]3O[C@H](C)CC(=O)[C@]3(O)O[C@@H]2[C@@H](NC)[C@H]1O | 432 nM (active)
OCCN1C[C@H](O)[C@@H](O)[C@H](O)[C@@H]1CO | inactive
C=CC(=O)N1CCc2ccc(-n3c(=O)ccc4cnc5ccc(-c6cnn(C)c6)cc5c43)cc21 | 8630 nM (active)
CN(CC(=O)N(Cc1ccc(C2CCCCC2)cc1)c1ccc(C(=O)O)c(O)c1)S(=O)(=O)c1c(F)c(F)c(F)c(F)c1F | 21700 nM (active)
CCCNC(=O)[C@H]1O[C@H]1C(=O)N[C@H](C(=O)N1CCC[C@@H]1C(=O)OC)C(C)CC (stereo not given in full) | 17200 nM (active)
CCC[C@@H](C=O)NC(=O)[C@H](CC(C)C)NC(=O)[C@H](CC(C)C)NC(=O)OCc1ccccc1 (Cbz-Leu-Leu-[Nva]-aldehyde) | 1530 nM (active)
Cc1cnc(Nc2ccc(CN3CCOCC3)cc2)nc1Nc1cccc(S(=O)(=O)NC(C)(C)C)c1 | 2170 nM (active)
CN1[C@H]2CC(OC(=O)[C@@H](CO)c3ccccc3)C[C@H]1[C@H]1O[C@H]12 (stereo not given in full) | inactive
c1cncc(CN2CCC(n3ncc4c(N5CCOCC5)nc(-c5ccc6[nH]ccc6c5)nc43)CC2)c1 | 2170 nM (active)
CC1(C)[C@H](O[C@H]2O[C@H](C(=O)O)[C@@H](O)[C@H](O)[C@H]2O[C@@H]2O[C@H](C(=O)O)[C@@H](O)[C@H](O)[C@H]2O)CC[C@@]2(C)[C@H]1CC[C@]1(C)[C@H]2C(=O)C=C2[C@H]3C[C@@](C)(C(=O)O)CC[C@]3(C)CC[C@]21C | inactive
O=C1NC(=O)[C@@H](c2cn3c4c(cccc24)CCC3)[C@H]1c1c[nH]c2ccccc12 | 863 nM (active)
CS(=O)(=O)N1CCc2c(-c3cnc(N)nc3)nc(N3CCOCC3)nc21 | 54.4 nM (active)
CC(C)(C)[N+]([O-])=Cc1ccc(S(=O)(=O)O)cc1S(=O)(=O)O | inactive
Cc1cnn(C)c1C(=O)Nc1cc(Nc2ccc3c(C=Cc4ccccn4)n[nH]c3c2)ccc1F | 38500 nM (active)
COc1ccc(C=Cc2cc(OC)c(OC)c(OC)c2)cc1NC(=O)[C@H](N)CO | 13.7 nM (active)
O=C1NCCc2[nH]c(-c3ccncc3)cc21 | 2430 nM (active)

Reference: PubChem BioAssay (NCATS)
